Data published in PubChem BioAssay AID1159580 (chemical genetic matrix, 2015).
Screen size: about 5,500 compounds; about 2,000 (36%) were called active. Inconclusive results (about 18%) are left out. Cut-off read from the data, not from the text of the source: active = normalized growth mostly below about 0.91 (no sharp cut-off); inconclusive = no clear call, values can overlap the other calls; inactive = mostly above about 0.92. The list shows a part of the results.

Assay: chemical genetic growth profiling, strain panel (AID 1159580);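 note: tested at 20 µM; growth read once vehicle control cultures reached saturation at 30 °C; 1 = growth at the plate median or of vehicle wells; lower values mean less growth of the strain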
Conditions: S. cerevisiae deletion strains, growth OD

Measured: normalized growth

C=C(C)[C@H]1COc2cc3oc(=O)ccc3cc2O1
inactive: locus YJR066W, strain TOR1, stronger effect = lower value 0.926 | locus YKL009W, strain mrt4, stronger effect = lower value 0.965 | locus YKL068W, stronger effect = lower value 0.985 | locus YKL085W, strain MDH1 (second series), stronger effect = lower value 0.972 | locus YKL085W, strain MDH1, stronger effect = lower value 0.972 | locus YKR026C, strain gcn3, stronger effect = lower value 0.979 | locus YKR091W, strain srl3, stronger effect = lower value 0.973 | locus YLL026W, stronger effect = lower value 0.966 | locus YLL041C, strain sdh2, stronger effect = lower value 0.989 | locus YLR027C, strain aat2, stronger effect = lower value 0.935 | locus YLR113W, strain HOG1, stronger effect = lower value 0.996 | locus YLR384C, strain iki3, stronger effect = lower value 0.993 | locus YML120C, strain ndi1, stronger effect = lower value 0.972 | locus YMR125W, strain sto1, stronger effect = lower value 0.982 | locus YMR129W, stronger effect = lower value 0.989 | locus YNL183C, strain NPR1, stronger effect = lower value 0.925 | locus YNL209W, strain ssb2, stronger effect = lower value 0.93 | locus YNL248C, strain rpa49, stronger effect = lower value 0.932 | locus YNL250W, strain rad50, stronger effect = lower value 0.995 | locus YNL322C, strain KRE1 (second series), stronger effect = lower value 0.918 | locus YNR049C, strain mso1, stronger effect = lower value 0.923 | locus YOL012C, strain htz1 0.694 | locus YOR001W, strain rrp6, stronger effect = lower value 0.956 | locus YOR080W, strain dia2, stronger effect = lower value 0.921 | locus YOR231W, strain MKK1, stronger effect = lower value 0.978 | locus YOR290C, strain snf2, stronger effect = lower value 0.888 | locus YOR316C, strain cot1, stronger effect = lower value 0.991 | locus YPL240C, strain hsp82, stronger effect = lower value 0.966 | locus YPL256C, strain CLN2, stronger effect = lower value 1.03 | locus YPR141C, strain kar3, stronger effect = lower value 0.988
active: locus YJR043C, strain POL32, stronger effect = lower value 0.249 | locus YKL160W, strain elf1, stronger effect = lower value 0.749 | locus YKR001C, strain vps1, stronger effect = lower value 0.0831 | locus YLL001W, strain dnm1, stronger effect = lower value 0.868 | locus YLR039C, strain RIC1, stronger effect = lower value 0.12 | locus YLR058C, strain SHM2, stronger effect = lower value 0.571 | locus YLR102C, strain apc9, stronger effect = lower value 0.863 | locus YLR221C, strain rsa3, stronger effect = lower value 0.898 | locus YLR258W, strain gsy2, stronger effect = lower value 0.902 | locus YLR262C, strain YPT6 (second series), stronger effect = lower value 0.23 | locus YLR262C, strain YPT6, stronger effect = lower value 0.166 | locus YLR268W, strain sec22, stronger effect = lower value 0.597 | locus YLR320W, strain mms22, stronger effect = lower value 0.75 | locus YLR330W, strain CHS5, stronger effect = lower value 0.0549 | locus YLR342W, strain FKS1 (second series), stronger effect = lower value 0.075 | locus YLR342W, strain FKS1, stronger effect = lower value 0.0723 | locus YLR357W, strain rsc2, stronger effect = lower value 0.538 | locus YLR370C, strain arc18, stronger effect = lower value 0.657 | locus YLR371W, strain rom2, stronger effect = lower value 0.123 | locus YLR418C, strain cdc73, stronger effect = lower value 0.18 | locus YML016C, strain PPZ1, stronger effect = lower value 0.548 | locus YML032C, strain rad52, stronger effect = lower value 0.555 | locus YML124C, strain tub3, stronger effect = lower value 0.805 | locus YMR058W, strain fet3, stronger effect = lower value 0.838 | locus YMR078C, strain ctf18, stronger effect = lower value 0.871 | locus YMR205C, strain PFK2, stronger effect = lower value 0.776 | locus YMR223W, strain ubp8, stronger effect = lower value 0.514 | locus YMR231W, strain pep5, stronger effect = lower value 0.114 | locus YMR307W, strain GAS1, stronger effect = lower value 0.192 | locus YNL067W, strain RPL9B, stronger effect = lower value 0.841 | locus YNL071W, strain lat1, stronger effect = lower value 0.827 | locus YNL153C, strain GIM3, stronger effect = lower value 0.223 | locus YNL233W, strain BNI4, stronger effect = lower value 0.408 | locus YNL271C, strain bni1, stronger effect = lower value 0.846 | locus YNL298W, strain CLA4, stronger effect = lower value 0.839 | locus YNL307C, strain MCK1, stronger effect = lower value 0.37 | locus YNR052C, strain pop2, stronger effect = lower value 0.273 | locus YOL147C, strain pex11, stronger effect = lower value 0.757 | locus YOR061W, strain CKA2, stronger effect = lower value 0.135 | locus YOR069W, strain VPS5, stronger effect = lower value 0.687 | locus YOR070C, strain gyp1, stronger effect = lower value 0.736 | locus YOR083W, strain WHI5, stronger effect = lower value 0.728 | locus YOR106W, strain vam3, stronger effect = lower value 0.387 | locus YOR136W, strain idh2, stronger effect = lower value 0.867 | locus YOR144C, strain elg1, stronger effect = lower value 0.833 | locus YOR184W, strain ser1, stronger effect = lower value 0.387 | locus YOR265W, strain rbl2, stronger effect = lower value 0.881 | locus YOR270C, strain vph1, stronger effect = lower value 0.374 | locus YPL051W, strain arl3, stronger effect = lower value 0.232 | locus YPL078C, strain atp4, stronger effect = lower value 0.755 | locus YPL106C, strain sse1, stronger effect = lower value 0.709 | locus YPL241C, strain CIN2, stronger effect = lower value 0.286 | locus YPR119W, strain clb2, stronger effect = lower value 0.354 | locus YPR163C, strain tif3, stronger effect = lower value 0.889 | locus YPR167C, strain met16, stronger effect = lower value 0.766 | strain wtn01, stronger effect = lower value 0.468
